Bioassay records deposited in PubChem BioAssay by National Center for Advancing Translational Sciences (NCATS).
Only some compounds are listed: those with a hit (about 14% of all), similar ones and a draw of the others.
Giardia FBPA inh: inhibitors of Giardia lamblia fructose-1,6-bisphosphate aldolase; Potency, µM (titrated, usually from 59.6 µM), inactives show top-dose activity, negative = inhibition, hits mostly inhibitors; AID 2451; hit rate 0.71% among 290,000; purified Giardia FBPA; A8B2U2; note: potency is the fitted concentration of half-maximal effect; % is set by controls: 0 for no effect and ±100 for the full control effect; nearly all actives have a fitted effect of over 55% in size
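Giardia FBPA (40 nM reagent) was preincubated 10 min at RT with compound (up to 57.5 uM final), then substrate plus GAPDH/TPI/NAD/arsenate coupling system with diaphorase/resazurin was added; resorufin fluorescence (525/598 nm) was read after 20 min.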
Shiga inhibitor: inhibitors of Shiga toxin in Vero cells; Vero cells, Shiga toxin protein synthesis inhibition reporter; inhibition, % at 38.7 µM; hit rate 9.2% among 290,000; in the data active = inhibition mostly above about 28%, no sharp cut-off; inactive = mostly below about 43%; note: 0% is about no effect
Cycloheximide cs: counter-screen for Shiga toxin inhibitors: cycloheximide protein synthesis inhibition; cell reporter, cycloheximide protein synthesis inhibition counterscreen; max response, %; hit rate 12% among 300,000; AID 2314; in the data active = max response mostly above about 13%, no sharp cut-off; inactive = mostly below about 14%; note: read at 38.3 µM for the half of the compounds with a filed dose; 0% is about no effect
LmPK inh: blocks Leishmania mexicana pyruvate kinase activity; purified LmPK, Kinase-Glo ATP luminescence, 1 h; Potency, µM (top dose mostly 57.5 µM), for the others: at the highest dose activity change, negative = inhibition, actives largely listed as inhibitors; Q27686; hit rate 0.37% among 290,000; AID 1721; note: potency is the fitted concentration of half-maximal effect; % is set by controls: 0 for no effect and ±100 for the full control effect
Target sequence (Q27686 whole entry, looked up): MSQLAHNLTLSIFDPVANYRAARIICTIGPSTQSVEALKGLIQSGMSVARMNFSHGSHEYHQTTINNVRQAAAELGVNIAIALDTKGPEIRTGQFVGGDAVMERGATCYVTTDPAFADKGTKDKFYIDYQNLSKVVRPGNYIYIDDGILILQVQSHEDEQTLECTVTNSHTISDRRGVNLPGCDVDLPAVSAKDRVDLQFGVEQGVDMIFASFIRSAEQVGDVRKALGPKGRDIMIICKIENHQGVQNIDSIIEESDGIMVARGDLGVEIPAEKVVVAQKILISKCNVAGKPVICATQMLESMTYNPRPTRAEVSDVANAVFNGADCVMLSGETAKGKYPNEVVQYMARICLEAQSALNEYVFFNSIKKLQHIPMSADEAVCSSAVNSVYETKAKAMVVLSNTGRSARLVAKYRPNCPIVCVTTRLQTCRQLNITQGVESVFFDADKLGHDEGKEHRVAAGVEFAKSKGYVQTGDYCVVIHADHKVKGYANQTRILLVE
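0.1 nM LmPK, 0.5 mM PEP, 0.1 mM ADP; 50 mM imidazole pH 7.2, 7 mM MgCl2, 50 mM KCl; 1 h RT. Kinase-Glo luminescence readout, normalized to no-enzyme (full inhibition) and uninhibited wells.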
NS1 function inh: influenza NS1 inhibition. Potency, µM (doses to about 46.1 µM), for the others: at the highest dose activity, positive = more growth. AID 2326. hit rate 0.4% among 270,000; calls by dose curve; note: potency is the fitted concentration of half-maximal effect; actives are rising curves; nearly all actives have a fitted effect of over 50% in size
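Recovery from NS1-induced slow growth read by OD600 in budding yeast switched to galactose assay medium (pH 6.0, -URA) at 1:100 dilution. Compound 23 nl per well; the matching strain lacking NS1 serves as control.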
Active calls of the source: *; [ ] = another dose, or the depositor's remark. Unless noted, calls come from the whole dose curve; as a rule, active = well fitted curve in the direction sought with a large enough effect; inconclusive = small, poorly fitted or top-dose-only effect, or another doubt; inactive = no such curve, though single readings can be large; an effect the other way counts as inactive or inconclusive.

For CC12CCC=CC1C(c1cccc(Br)c1)N(Cc1ccccc1)C2=O (stereo unspecified) the results were Giardia FBPA inh 1%, Shiga inhibitor -5 and Cycloheximide cs -2.
Screening O=C(c1ccccc1N(Cc1ccccc1)S(=O)(=O)c1ccccc1)N1CCOCC1 returned Giardia FBPA inh 9%, Shiga inhibitor -10, Cycloheximide cs -1, LmPK inh -2% and NS1 function inh -16%.
N/C(=N\OC(=O)c1cccc2ccccc12)c1ccc(Br)cc1 was read as Giardia FBPA inh 0%, Shiga inhibitor 22, Cycloheximide cs 10, LmPK inh -4% and NS1 function inh -21%.
Cc1cc(C)nc(N/N=C/c2cccc3ccccc23)n1 was read as Giardia FBPA inh -30%, Shiga inhibitor 15, Cycloheximide cs 47*, LmPK inh 3% and NS1 function inh -23%.
`O=C(NCCSc1ccccn1)c1ccc(Cl)cc1` gave Giardia FBPA inh -4%, Shiga inhibitor 63*, Cycloheximide cs 12 and LmPK inh -3%.
NNC(=O)Cc1cccnc1 was read as NS1 function inh 11%.
For CN(CC[C@@H](Oc1ccc(C(F)(F)F)cc1)c1ccccc1)CC(=O)O the results were Giardia FBPA inh -10%, Shiga inhibitor -6 and Cycloheximide cs -5.
Screening O=C(c1cnccn1)N1CCC2(CC1)CN(c1cccc(-c3ccccc3)c1)C2 returned Giardia FBPA inh -6%.
For CC1CCCN(C(=O)CSCC(=O)Nc2nc(-c3cccs3)cs2)C1 (stereo unspecified) the results were Giardia FBPA inh 0%, Shiga inhibitor 41, Cycloheximide cs 14, LmPK inh 0% and NS1 function inh -7%.
Nc1nc(SCC(=O)O)[nH]c(=O)c1N was read as NS1 function inh -3%.
`c1ccc(Cn2c(NCc3ccncc3)nc3ccccc32)cc1` gave Giardia FBPA inh -1%, Shiga inhibitor 52*, Cycloheximide cs 26*, LmPK inh 0% and NS1 function inh 6%.
Cc1cc(C)nc(Nc2ccc(Cl)cc2C)n1 was read as Giardia FBPA inh inconclusive, Shiga inhibitor 5, Cycloheximide cs 6, LmPK inh 0% and NS1 function inh -18%.
Screening CCOc1ncccc1C(=O)OCc1ccc(C(=O)OC)cc1 returned Giardia FBPA inh 3%, Shiga inhibitor 98*, Cycloheximide cs 81*, LmPK inh -7% and NS1 function inh -29%.
COC(=O)C1C(O)=C(C=Nc2ccc3ccccc3c2)C(=O)CC1(C)C (stereo unspecified) was read as Giardia FBPA inh -10%, Shiga inhibitor 17, Cycloheximide cs 15*, LmPK inh -6% and NS1 function inh -22%.
COc1ccc(OC)c2sc(NC(=O)C3=COCCO3)nc12 was read as Giardia FBPA inh -12%, Shiga inhibitor 29, Cycloheximide cs -1, LmPK inh -1% and NS1 function inh -10%.
For COc1cccc(NC(=O)C2Cc3ccccc3CN2C(=O)c2ccco2)c1 (stereo unspecified) the results were Giardia FBPA inh -4%, Shiga inhibitor 79*, Cycloheximide cs 54*, LmPK inh -8% and NS1 function inh -4%.
Cc1cnc(C(=O)OCC(=O)c2csc(N3CCCCC3)n2)cn1 was read as Giardia FBPA inh -22%, Shiga inhibitor 36, Cycloheximide cs 51*, LmPK inh 11% and NS1 function inh 5%.
CCN(CC)C(=O)c1nn(-c2ccc(OC)cc2)c(=O)c2c(N)scc12 was read as Shiga inhibitor -6 and Cycloheximide cs -5.
COc1cc(C(=O)NCC(=O)N/N=C/c2ccco2)cc(OC)c1OC was read as Giardia FBPA inh -3%, Shiga inhibitor -2, Cycloheximide cs -2, LmPK inh 9% and NS1 function inh 3%.
`CCOC(=O)COc1cc(N)c(Cl)cc1Cl` gave Giardia FBPA inh -15%, Shiga inhibitor 15, Cycloheximide cs 27* and LmPK inh 1%.
N#Cc1nc(-c2ccccc2F)oc1NC1CCCCC1 was read as Giardia FBPA inh 2%, Shiga inhibitor 72, Cycloheximide cs 15, LmPK inh 5% and NS1 function inh -11%.
Screening COc1ccc(NC(=O)NCc2ccccn2)cc1 returned Giardia FBPA inh 5%, Shiga inhibitor 14, Cycloheximide cs -3, LmPK inh -1% and NS1 function inh 6%.
Cc1cc(C)nc(NC(=O)c2cccs2)c1 was read as Giardia FBPA inh -14%, Cycloheximide cs 21*, LmPK inh 7% and NS1 function inh -4%.
`COc1ccc(OCC(=O)Nc2ccc(NC(=O)c3ccco3)cc2)cc1` gave Giardia FBPA inh 0%, Shiga inhibitor 78*, Cycloheximide cs 24*, LmPK inh -3% and NS1 function inh -59%.
Cc1noc(C)c1-c1ccc2ncnc(NCc3ccc(Br)cc3)c2c1 was read as Giardia FBPA inh -1%, Shiga inhibitor 28 and Cycloheximide cs 27.
`NC(=O)COc1ccc2cc(-c3ccc(F)cc3)c(=O)oc2c1` gave Giardia FBPA inh 2%, Shiga inhibitor 35*, Cycloheximide cs 21*, LmPK inh 0% and NS1 function inh 21%.
Screening O=C(O)CCC/C=C\C[C@@H]1[C@@H](CC[C@@H](O)CCc2ccccc2)[C@H](O)C[C@@H]1O returned Giardia FBPA inh 6%, Shiga inhibitor -18 and Cycloheximide cs -3.
`O=C(O)c1ccc(N2C(=O)CC(N3C(=O)/C(=C/c4ccc(Cl)cc4)SC3=S)C2=O)cc1` (stereo unspecified) gave Giardia FBPA inh -1%, Shiga inhibitor -7, Cycloheximide cs -2, LmPK inh 1% and NS1 function inh -5%.
C[C@@]12CC(=O)C3=C(CCCC3=O)N1CCc1ccccc12 was read as Giardia FBPA inh -2%.
`CCOc1ccc(NC(=S)Nc2cccc3cnccc23)cc1` gave Giardia FBPA inh inconclusive, Shiga inhibitor 11, Cycloheximide cs 14*, LmPK inh -1% and NS1 function inh -26%.
CCOC(=O)c1cccc(NC(=O)c2cnc3ccccc3n2)c1 was read as Giardia FBPA inh -11%, Shiga inhibitor 57, Cycloheximide cs 35*, LmPK inh 6% and NS1 function inh -41%.
Screening CCOC(=O)c1cc(-c2ccccc2)sc1NC(=O)C(C)Sc1nnc(C)s1 (stereo unspecified) returned Giardia FBPA inh 0%, Shiga inhibitor 39, Cycloheximide cs 11*, LmPK inh 4% and NS1 function inh inconclusive.
Screening CCOC(=O)/C(=N\Nc1ccccc1)c1csc(Nc2ccc(C)cc2)n1 returned Giardia FBPA inh -2%, Shiga inhibitor 1, Cycloheximide cs -5, LmPK inh 1% and NS1 function inh 4%.
For O=c1cnc2ccccc2n1Cc1ccc(Br)cc1 the results were Giardia FBPA inh 6%, Shiga inhibitor 56*, Cycloheximide cs 18*, LmPK inh -4% and NS1 function inh 0%.
For COc1ccc2oc(-c3ccc(C)c(NC(=O)CSc4ccc(Cl)cc4)c3)nc2c1 the results were Giardia FBPA inh 2%, Shiga inhibitor 65*, Cycloheximide cs 25*, LmPK inh -1% and NS1 function inh -11%.
